A selection: hits, their analogues and other compounds. The true share with any hit is near 10%.
Six1-Eya2 blk: blocks human Six1 binding to Eya2; activity change, % (no concentration beside the values); Q15475+O00167; AlphaScreen GST-Six1/His-Eya2 binding, biochemical; hits give low values; hit rate 0.56% among 360,000; in the data active = activity change below about -65%; inconclusive = mostly about -30% to -63%
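Compounds are tested against tagged Six1 and Eya2 proteins bridged by glutathione donor and nickel acceptor beads; after a one-hour incubation at 37 °C without light, AlphaScreen emission is recorded.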
HP1b binding inh: HP1-beta chromodomain-methylated histone interaction inhibition | P83916 | AlphaScreen HP1-beta / biotin-H3K9me3 peptide binding | Potency, µM (doses to about 114 µM), actives largely listed as inhibitors | hit rate 0.56% among 390,000 | AID 540317; note: nearly all actives have a fitted effect of over 70% in size
Target sequence (P83916 whole entry, looked up): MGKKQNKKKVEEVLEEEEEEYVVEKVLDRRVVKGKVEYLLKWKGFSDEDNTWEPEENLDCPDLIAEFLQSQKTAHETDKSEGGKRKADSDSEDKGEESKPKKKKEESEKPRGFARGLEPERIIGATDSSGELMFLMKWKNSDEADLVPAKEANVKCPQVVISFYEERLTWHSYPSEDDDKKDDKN
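AlphaScreen: HP1-beta (50 nM) preformed 30 min with biotin-H3(1-18)K9me3 peptide (50 nM) in PBS pH 7.4, 0.01% Tween-20. Compound added for 30 min at RT, then streptavidin donor/nickel chelate acceptor beads (10 ug/mL) for 30 min.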
JMJD2A Tudor inh: inhibitors of human JMJD2A Tudor domain. Potency, µM (doses to about 114 µM), actives largely listed as inhibitors. AID 504339. AlphaScreen JMJD2A-Tudor / H3K4me3 peptide binding. hit rate 4.4% among 390,000; note: nearly all actives have a fitted effect of over 50% in size
CtBP-E1A inh: inhibitors of CtBP/E1A interaction | AlphaScreen GST-E1A/His-CtBP binding, 1536-well; hits give low values | AID 651724 | activity change, % (no concentration beside the values) | hit rate 0.49% among 340,000; in the data active = activity change below about -65%; inconclusive = mostly about -30% to -63%
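AlphaScreen with 125 nM GST-E1A and 125 nM His-CtBP (5X stocks) in Tris pH 8.0, 300 mM NaCl, BSA, Tween 20, TCEP. Compounds preincubated 2 h at 37 deg C, then glutathione donor/nickel acceptor beads added for 1 h at 37 deg C in dark.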
BAZ2B inh: BAZ2B (human) inhibition. Q9UIF8. AlphaScreen BAZ2B-H3K14Ac peptide displacement. hit rate 4.4% among 360,000. Potency, µM (series often up to 114 µM), usual class: inhibitors; note: nearly all actives have a fitted effect of over 60% in size
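AlphaScreen luminescence quantifies BAZ2B engagement of H3K14Ac peptide; the protein and biotinylated peptide are both at 50 nM final, buffer PBS pH 7.4 with 0.01% Tween-20, all steps at room temperature.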
G9a inh: G9a (human) methyltransferase inhibition; Q96KQ7; G9a H3K9 monomethylation, AlphaScreen, 2 h; Potency, µM (top dose mostly 102 µM), actives largely listed as inhibitors; hit rate 8.8% among 350,000; note: nearly all actives have a fitted effect of over 75% in size
Target sequence (Q96KQ7 913-1193 limits assumed): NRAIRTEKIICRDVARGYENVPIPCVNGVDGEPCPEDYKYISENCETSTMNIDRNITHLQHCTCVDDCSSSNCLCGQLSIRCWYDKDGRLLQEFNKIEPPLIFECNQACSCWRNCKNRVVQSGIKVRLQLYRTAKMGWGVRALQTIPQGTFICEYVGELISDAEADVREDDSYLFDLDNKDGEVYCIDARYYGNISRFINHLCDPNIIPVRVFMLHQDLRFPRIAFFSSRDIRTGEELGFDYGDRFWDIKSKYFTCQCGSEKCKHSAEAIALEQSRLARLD
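G9a (20 nM) was preincubated 15 min with compound, then reacted 2 h at room temperature with 500 nM biotin-H3K9 peptide and 20 µM SAM. Monomethyl-H3K9 detected by AlphaScreen using anti-H3K9me1 antibody.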
Numbers stand for hits; – = inactive; ? = inconclusive; · = not tested or not shown; [ ] = another dose, or the depositor's remark. Unless noted, calls come from the whole dose curve; as a rule, active = well fitted inhibition curve with a large enough effect; inconclusive = small, poorly fitted or top-dose-only effect; inactive = no such curve, though single readings can be large or run the other way.

SMILES | Six1-Eya2 blk | HP1b binding inh | JMJD2A Tudor inh | CtBP-E1A inh | BAZ2B inh | G9a inh
COc1cc(C(C)=O)ccc1OC(=O)c1cc2cccc(OC)c2oc1=O | – | – | – | – | – | 35.5µM
Cc1ccc(Cl)c(OC(=O)c2ccc(N3CCOCC3)c([N+](=O)[O-])c2)c1 | ? | ? | ? | – | ? | 28µM
Cc1ccc(NC(=O)CNC(=O)OCc2ccccc2)cc1C | – | – | 56µM | – | – | –
O=C1CC(SC2=NCCS2)C(=O)N1c1ccc(Br)cc1 (stereo unspecified) | – | – | – | – | – | 44.7µM
COCCNc1nnc(SCC(=O)N(C)c2c(N)n(Cc3ccccc3)c(=O)[nH]c2=O)s1 | – | – | – | – | – | 22µM
Cn1c(SCC(=O)N2CCOCC2)ncc(C(=O)Nc2ccccc2)c1=O | · | – | – | · | – | –
COc1cc(/C=C/C(=O)OCC(=O)NCc2ccco2)ccc1O | – | – | – | – | – | 40µM
COc1cc(NC(=O)C2=CC(c3cccs3)=NS(=O)(=O)N2C)cc(OC)c1OC | – | – | ? | – | ? | 45µM
CC1CN(C(=O)N2CCC(C(=O)NC3CCCCCC3)CC2)c2cc(Cl)ccc2O1 (stereo unspecified) | · | ? | – | · | – | ?
CCOC(=O)CC(NS(=O)(=O)c1ccc2[nH]cc(C(=O)O)c(=O)c2c1)c1ccc(OCC)c(OC)c1 (stereo unspecified) | – | 50µM | 22µM | – | 28µM | 10µM
Cc1sc2ncnc(Sc3ccccc3C(=O)Nc3ccc(Br)cc3)c2c1C | – | ? | ? | – | – | 8.9µM
O=C(Cn1cncn1)N/N=C/c1ccccc1Cl | – | – | – | · | – | –[12.7 µM]
S=c1[nH]nc(-c2cccs2)n1/N=C/c1cn(-c2ccccc2)nc1-c1cccs1 | – | – | ? | – | ? | ·
CC(=O)NC1(C(F)(F)F)NC(=O)N(CCc2ccccc2)C1=O (stereo unspecified) | – | – | – | · | – | ?
COc1ccc(CCNCc2ccc(OCc3ccccc3)cc2)cc1 | – | – | – | – | – | –
O=C(O)c1cc(N/N=C/c2ccncc2)ccc1Cl | – | – | – | – | – | –
COc1cc(C(=O)NC2(C(F)(F)F)C(=O)NC(C)=C2C#N)cc(OC)c1OC (stereo unspecified) | · | – | – | · | – | –
C/C(=N\Nc1nc2ccccc2s1)c1cccs1 | – | – | ? | – | ? | –
CC1CN(C(=O)c2ccncc2)CC(C)O1 (stereo unspecified) | – | – | – | – | – | –
CC(C)(NO)/C(=N\O)c1ccc(Cl)cc1 | – | – | 39.8µM | – | 56.2µM | 10µM
C[C@@H]1O[C@H](C2CC2)Cc2[nH]c(=S)[nH]c(=O)c21 | – | · | · | – | · | ·
CC(C)(C)C(=O)Nc1nnc(COc2ccc(Cl)cc2)s1 | – | – | – | – | – | –
COc1cccc(NC(=O)c2sc3nc(C)c(C(=O)Nc4ccc(C)cc4C)c(-c4ccco4)c3c2N)c1 | · | – | – | · | – | –
COc1ccc(NC(=O)c2cc(-c3ccco3)nc3ccccc23)cc1 | – | – | ? | – | · | ·
Cc1cccc(OCCCC(=O)Nc2nc3ccccc3[nH]2)c1 | – | – | – | – | – | –
SMILES | Six1-Eya2 blk | HP1b binding inh | JMJD2A Tudor inh | CtBP-E1A inh | BAZ2B inh | G9a inh
Cc1ccccc1NC(=O)c1c(NC(=O)C(F)(F)F)sc2c1CCCCC2 | · | – | – | · | – | 8.9µM
Cc1ccc(C)c(S(=O)(=O)c2c(N)n(/N=C/c3ccco3)c3nc4ccccc4nc23)c1 | – | – | – | – | ? | 50µM
Cc1ccc(NC(=O)c2ccc(CSc3nnc(-c4ccncc4)n3C)cc2)cc1 | – | – | – | – | – | –
COc1ccc(/C=N/n2c(-c3cc(C)[nH]n3)n[nH]c2=S)cc1 | – | ? | 3.5µM | – | – | 2.2µM
COc1ccc(NC(=O)c2sccc2SCc2cccc(C(F)(F)F)c2)cc1 | – | – | – | – | – | ?
COC(=O)c1c(C)[nH]c(C)c1-c1ccc(C)cc1 | – | – | – | – | ? | –
Cc1ccccc1COC(=O)c1cc([N+](=O)[O-])ccc1N1CCOCC1 | – | – | ? | – | – | ?
CC(C)CN(C(=O)COC(=O)c1ccccn1)c1c(N)n(Cc2ccccc2)c(=O)[nH]c1=O | – | – | 6.3µM | – | ? | 45µM
S=c1[nH]ncn1/N=C/c1cccs1 | – | – | 4.47µM | – | – | 7.94µM
Clc1ss/c(=N\c2ccccn2)c1Cl | -92 | – | – | -86 | 40µM | 1.8µM
Cc1c(-n2cc(C(=O)O)c(=O)c3cc(F)c(N4CCCC4)c(F)c32)c(=O)n(-c2ccccc2)n1C | – | – | – | – | – | 56µM
COc1ccc(-n2c(=O)c(-c3cccs3)nc3cncnc32)cc1 | · | · | · | · | · | –[0.501 µM]
O=C1c2oc3ccccc3c(=O)c2C(c2ccc(O)cc2)N1c1nccs1 (stereo unspecified) | – | – | – | · | – | –
CCc1ccc(-n2c(=O)c3c4c(sc3n(CC(=O)NC(C)CC)c2=O)CCCC4)cc1 (stereo unspecified) | · | – | – | · | – | –
CCCCC1=CC2=C(c3ccco3)C(=O)C(C)(OC(=O)c3ccc(OC)cc3)C(=O)C2=CN1CCOC (stereo unspecified) | – | – | ? | – | 39.8µM | ?
Cc1ccc(-c2ccc(CCC(=O)O)n2CC(=O)O)cc1 | – | – | ? | – | ? | –[12.7 µM]
Cc1ccc(SCCCn2cncn2)cc1 | – | – | 45µM | – | ? | –[12.7 µM]
C=CCn1c(SCC(=O)NNC(=S)Nc2ccccc2)nnc1-c1ccccc1 | – | – | – | – | – | –
Cc1cccc(O)c1C | – | – | – | – | · | ·
COC(=O)Nc1ccc(S(=O)(=O)N2CCN(C)CC2)cc1 | – | – | 79µM | – | – | ?
CC1CC(C)(C)CC2(C1)NC(=O)N(CC(=O)NCc1ccccc1F)C2=O (stereo unspecified) | – | – | – | – | – | –[0.501 µM]
Cc1cnc(CNC(=O)c2ccc3sc([C@H]4C[C@H](O)[C@@H](CO)O4)nc3c2)cn1 | – | · | · | – | · | ·
Cc1ccc(C)c(N2CCN(C(=O)c3cccn4c(=O)c5sccc5nc34)CC2)c1 | – | – | – | – | · | –
Fc1cc2[nH]c(=S)[nH]c2c(Br)c1N1CCSCC1 | – | ? | – | – | – | 10µM
Cc1ccc(-c2nc(C#N)c(N3CCCCC3)o2)cc1 | – | – | – | – | ? | 20µM
O=C(CSc1nnnn1Cc1ccccc1)N1CCN(c2ccccc2)CC1 | – | – | 89µM | – | – | 45µM
Cc1ccc(-n2c(-c3cccc(C)c3)n[nH]c2=S)cc1 | – | – | 20µM | – | – | –
CCN1CCN(CCOCCOc2ccccc2)CC1 | – | ? | 18µM | · | 79µM | ·
Cc1ccc(NC(=O)CCl)cc1S(=O)(=O)N1CCCCCC1 | – | – | – | – | · | ?
O=C(NNS(=O)(=O)c1ccccc1[N+](=O)[O-])c1ccc(O)cc1 | – | ? | 5.62µM | – | 50.1µM | ?

Screening results deposited in PubChem by National Center for Advancing Translational Sciences (NCATS).
